Assay outcomes (PubChem)
mHTT-CaM PPI inh: inhibitors of human mutant huntingtin-calmodulin interaction; P42858; AlphaScreen His-mHTT/GST-CaM binding, luminescence; inhibition, % at 15 µM; 3.6% of 190,000 active
Pf apPOL block: Pf-apPOL DNA polymerase inhibition | Recombinant Pf-apPOL, molecular beacon fluorescence, 1.5 h | inhibition, % at 10 µM | 0.25% of 210,000 active | AID 1794808
A number is an active result; - = inactive; . = no result shown. This is a sample that favours compounds with a hit; in the whole collection about 3.5% have one here. Rule as the data show it: active = inhibition above about 50%; inactive = the rest.

SMILES	mHTT-CaM PPI inh	Pf apPOL block
CC1(C)CC(=O)C2=C(C1)N=C1c3ccccc3C(=O)C1C2c1cccc(Cl)c1 (configuration not stated)	64	-
O=C(Nc1ccc(Br)cc1)c1ccccc1Cl	-	-
COc1ccc(CC(=O)Nc2nnc(C3CC(=O)N(c4ccc(SC)cc4)C3)o2)cc1 (configuration not stated)	-	-
Cc1nc(-c2ccc(C(=O)N3CCOCC3)cc2)no1	-	-
COCn1c(COc2cc(C)ccc2C(C)C)nc2ccccc21	-	-
Cc1nc(Nc2ccccc2)sc1C(=O)Nc1cccc(F)c1	-	-
N#CC1=C(N)Oc2cc(O)ccc2C1c1ccccc1Br (configuration not stated)	-	-
Cc1ccc(C2=NN(C(=O)CN3CCC(C(N)=O)CC3)C(c3ccccc3)C2)c(C)c1 (configuration not stated)	56	-
Cc1nn(-c2ccc(F)cc2)c2nc(N3CCCC(C(=O)NCc4ccccc4)C3)sc12 (configuration not stated)	-	-
COc1cc(C(=O)N2CSCC2C(=O)NCCc2cscn2)cc(OC)c1OC (configuration not stated)	-	-
O=C(Oc1ccccc1)c1cc2cc([N+](=O)[O-])ccc2oc1=O	-	-
Cc1ccc(N2CCN(C(=O)C3CC(=O)N(CCc4ccccc4)C3)CC2)cc1 (configuration not stated)	-	-
Cn1c(C(=O)NCc2ccccc2)cc2c1CCN(Cc1ccccc1)C2	62.5	-
O=C(CN1C(=O)C2CCCN2C(=O)c2ccccc21)c1ccc(Br)cc1 (configuration not stated)	-	-
Cc1csc(-c2c(C(F)(F)F)oc3c(C)c(O)ccc3c2=O)n1	-	-
COc1ccc(NS(=O)(=O)c2ccc3[nH]c4c(c3c2)CCCCC4)cc1	57	-
O=C(c1cccc(Cl)c1)N1CCC(n2c(-c3ccco3)nc3cccnc32)C1 (configuration not stated)	50.8	-
Cc1ccccc1N1CCN(Cc2cc3c(cc2[N+](=O)[O-])OCO3)CC1	-	-
NC(=O)c1ccc2c(c1SCCO)C(=O)c1ccccc1C2=O	-	-
O=C(CCc1nnc(-c2cccc(C(F)(F)F)c2)[nH]c1=O)NC1CCCCC1	-	-
O=C(Nc1nnc(-c2ccno2)o1)c1ccc2ncsc2c1	90.0	57.1
CCCn1cc2c3c(cccc31)CN(C(=O)Nc1cc(OC)ccc1OC)CC2	73	-
COc1cccc(C2c3sc(=O)[nH]c3SC3C4CCC(C4)C23)c1O (configuration not stated)	-	-
COc1ccc(/C=C2/SC(=Nc3ccccc3Cl)NC2=O)cc1	-	-
COc1ccc(NC(=O)N2CCn3cccc3C2Cc2ccccc2)c(OC)c1 (configuration not stated)	53.6	-
SMILES	mHTT-CaM PPI inh	Pf apPOL block
O=C(Cc1ccccc1)Nc1cc([N+](=O)[O-])ccc1O	-	-
Cc1cccc(NCN2C(=O)C3CCC(C)CC3C2=O)c1 (configuration not stated)	-	-
COc1ccccc1N1CCN(C/C=C/c2ccc(N(C)C)cc2)CC1	62	-
COc1ccc(-c2nnc(N3CCC(C(=O)NCc4ccc(N(C)C)cc4)CC3)o2)cc1	-	-
CCOc1ccc(C2=C/C(=C\c3cccs3)C(=O)O2)cc1	-	52.4
CC(Nc1cc(N2CCN(C(=O)c3cccs3)CC2)ccc1[N+](=O)[O-])c1ccccc1 (configuration not stated)	-	-
COC(=O)c1ccc(Cl)cc1NC(=O)N1CC2CCCN2c2ccccc21 (configuration not stated)	-	-
Cc1nc(C(=O)NCc2ccc(N3CCOCC3)cc2)c(C)n1C1CCN(C)CC1	-	-
COc1c(Cl)cc(Cl)cc1C1C(C(N)=O)=C(C)Nc2ncnn21 (configuration not stated)	-	-
CC(NC(=O)Nc1cccc(Cl)c1)c1ccccc1 (configuration not stated)	-	-
COc1cccc(NC(=O)c2ccc(-c3cccc(F)c3)nc2)c1	-	-
COc1ccc(C2=NN(C(=O)CN3CCC(C)CC3)C(c3ccccc3C)C2)cc1 (configuration not stated)	-	-
CN(c1ccc(C(=O)NCCSCc2ccco2)cc1)S(=O)(=O)c1ccccc1	-	-
COc1cc(-c2nc3ncccn3c2Nc2ccc(C)cc2)ccc1O	-	-
Cc1nnc(NN=C(C(=O)O)C(=O)O)[nH]c1=O	-	.
O=C(C=CSc1ccc(Cl)cc1)c1ccccc1	.	-
Cc1ccc(C2CC(c3cccs3)=NN2C(=O)CN(C)C(=O)C2CCC2)cc1 (configuration not stated)	50.8	-
O=C1N/C(=C\c2ccc(N3CCCC3)cc2)C(=O)N1Cc1ccccc1Cl	-	87.7
O=C(c1ccc(-c2ccsc2)nc1)N1CCCCC1	-	-
